{
  "source": "PubChem BioAssay (NCI)",
  "note": "Compounds without any hit were thinned out: in the full panel of roughly 79,000, 15% have a hit. Values without a mark were called inactive. Active and inactive are the calls of the source. No stated cut-off is given here; in the data, active means growth inhibition above about 70%; inactive means the rest.",
  "data": [
    {"test": "NCI Yeast Anticancer Drug Screen. Data for the rad50 strain (AID 155);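 further: 0% = growth of vehicle-only cultures of the same strain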", "conditions": "S. cerevisiae rad50 strain growth inhibition; at 33.0 µM; hits give high values", "summary_of_the_method": "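Vehicle-treated cultures provide the reference for the growth inhibition reported for compound-exposed, repair-deficient yeast.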", "values": [
      {"smiles": "CCOP(=O)(OCC)C(Cc1ccccc1)N=C(c1ccccc1)c1ccccc1", "note": "(stereo not drawn)", "growth inhibition": "96% (active)"},
      {"smiles": "CCc1ncnc2cc(OCC3CO3)c(OC)cc12", "note": "(stereo not drawn)", "growth inhibition": "85% (active)"},
      {"smiles": "CCOC(=O)[C@H]1Nc2ccccc2C2c3ccccc3CC21", "note": "(stereo partly drawn)", "growth inhibition": "27%"},
      {"smiles": "O=CNc1ccc2c(c1)C(=O)c1ccccc1-2", "growth inhibition": "93% (active)"},
      {"smiles": "CCOc1ccc2c(c1)c(CC(=O)O)cn2C", "growth inhibition": "92% (active)"},
      {"smiles": "OC1CSCCCSCCSCCCSC1", "growth inhibition": "-2%"},
      {"smiles": "N#Cc1c(N)[nH]c2ccc(Sc3ccccc3)cc12", "growth inhibition": "93% (active)"},
      {"smiles": "Cc1ccc(-c2ccc(Nc3c4ccccc4nc4ccccc34)cc2)cn1", "growth inhibition": "93% (active)"},
      {"smiles": "c1ccc2c(c1)NC(NC1Nc3ccccc3N1)N2", "growth inhibition": "23%"},
      {"smiles": "OC(COc1cccc2ccccc12)CN1CCOCC1", "note": "(stereo not drawn)", "growth inhibition": "37%"},
      {"smiles": "CCC/C(Cl)=N\\OC(=O)Nc1ccc(Br)cc1", "growth inhibition": "97% (active)"},
      {"smiles": "COc1ccc(/C=C2\\SC(=S)N(/C=C/c3nc4ccccc4[nH]c3=O)C2=O)cc1OC", "growth inhibition": "61%"},
      {"smiles": "O=C(NNc1ccnc2cc(Cl)ccc12)/C(=C\\c1ccccc1Cl)NC(=O)c1ccccc1", "growth inhibition": "33%"},
      {"smiles": "CSC1=NNC(SC)=NN1", "growth inhibition": "66%"},
      {"smiles": "Cc1c(C2=C(Br)C(=O)N(C)C2=O)c(=O)n(C)c(=O)n1C", "growth inhibition": "78% (active)"},
      {"smiles": "NCCNc1ccc(NCCN)c2c1C(=O)c1c(O)ccc(O)c1C2=O", "growth inhibition": "85% (active)"},
      {"smiles": "Cn1c(=O)c(-c2ccccc2)c(N=[N+]=[N-])c2ccccc21", "growth inhibition": "92% (active)"},
      {"smiles": "CCCCCCCCCCCCCCCCCCOCC(O)COP(=O)(O)OCC1OC(n2cc(F)c(=O)[nH]c2=O)CC1O", "note": "(stereo not drawn)", "growth inhibition": "96% (active)"}
    ]}
  ]
}
